Data reported in PubChem BioAssay (NCATS).
Inconclusive results are not listed. Activity calls are given as the source filed them. Unless noted, calls come from the whole dose curve; as a rule, active = well fitted curve in the direction sought with a large enough effect; inconclusive = small, poorly fitted or top-dose-only effect, or another doubt; inactive = no such curve, though single readings can be large; an effect the other way counts as inactive or inconclusive.

Key:
[1] = molecular target: Lysosomal acid glucosylceramidase (Homo sapiens) (UniProt P04062); experiment: Glucocerebrosidase-p2 (AID 348; in the data active = potency below about 10 µM; note: potency is the fitted concentration of half-maximal effect); details: purified GBA, blue fluorogenic substrate, 40 min
In short: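 Normal human glucocerebrosidase (0.2 nM) with blue fluorogenic substrate (80 uM final) in citrate/phosphate pH 5.9 with 10mM sodium taurocholate, 0.01% tween-20; 40 min RT, NaOH/glycine stop; fluorescence Ex 365/Em 440; AC50 from a titration from 0.6 nM upwards.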

[2] = AP1 Signaling Pathway (AID 357; active = well fitted curve in either direction with a large enough effect, not every such curve was filed as active;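 note: ME-180 reporter cells stimulated with EGF at its EC50 level; % is set by controls: 0 for no effect and ±100 for the full control effect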); details: ME-180 AP-1-bla reporter, EGF-induced, beta-lactamase ratio, 5 h; at 7.69 µM (top of the series) unless noted
In short: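 In this screen, ME-180 cells in Opti-MEM with 0.5% dialyzed FBS received EC50 EGF and compound titrations for 5 h. AP-1 reporter beta-lactamase was detected via CCF4 ratio, giving AC50 for positive and negative modulators.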

[3] = molecular target: Cytochrome P450 1A2 (Homo sapiens) (UniProt P05177); experiment: p450-cyp1a2 (AID 410; calls by dose curve; note: potency is the fitted concentration of half-maximal effect); details: recombinant CYP1A2, luciferin-ME demethylation, luminescence; series mostly up to 57 µM
In short: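 20nM CYP1A2, 100uM Luciferin-ME (=Km), 100mM KPO4; cpd 10 min RT; +NADPH regen, 60 min RT; stop/detect 20 min; luminescence. Normalized to furafylline 57 uM = full inhibition.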

[4] = NFAT Signaling Pathway (AID 444; active = well fitted curve in either direction with a large enough effect, not every such curve was filed as active;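 note: carbachol stimulus at about its EC50 of 1 µM final; % is set by controls: 0 for no effect and ±100 for the full control effect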); details: Jurkat NFAT-bla M1, carbachol, beta-lactamase ratio, 5 h; at 7.69 µM (top of the series) unless noted
In short: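 Read-out: CCF4 FRET ratio (460 nm/530 nm) after 1 h RT dye loading, used for %activity and AC50 from titration series. Cells: Jurkat NFAT-β-lactamase/M1 line, treated with compound plus 1 uM carbachol for 5 h, 37 °C.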

[5] = Stat Signaling Pathway (AID 446; active = well fitted curve in either direction with a large enough effect, not every such curve was filed as active;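 note: ME-180 cervical cancer cells given 40 pM IL-6 alongside compound; SIE-controlled beta-lactamase reporter measured as 460/530 nm FRET emission ratio; % is set by controls: 0 for no effect and ±100 for the full control effect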); details: ME-180 SIE beta-lactamase reporter, IL-6 stimulated, 5 h; at 7.69 µM (top of the series) unless noted
In short: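 Emission at 460 and 530 nm (excitation 405 nm) reports SIE-controlled beta-lactamase in ME-180 cells. Cells received compound with 40 pM IL-6 for 5 hrs at 37 C; data scaled between 300 pM IL-6 and 125 nM JAK-inhibitor controls.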

[6] = molecular target: Glucocorticoid receptor (Homo sapiens) (UniProt P04150); experiment: GR-GFP Redistribution (AID 450;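 active = compounds whose dose series gives a full or clear partial fitted curve of increased nuclear translocation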; note: potency is the fitted concentration of half-maximal effect); details: U2OS GR-GFP nuclear translocation, laser cytometry, 2 h
[7] = molecular target: Glucocorticoid receptor (Homo sapiens) (UniProt P04150); experiment: GR-EFC Redistribution (AID 451; calls by dose curve; note: potency is the fitted concentration of half-maximal effect); details: CHO-K1 GR-EFC translocation, beta-gal luminescence, 2 h
In short: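 Translocation of GR-ED fusion to nuclear EA restores b-gal, read by luminescence after 1 h room-temperature detection. Engineered CHO-K1 biosensor cells, 1,000/well, exposed 2 h at 37 C to titrations up to 46 uM final.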

[8] = molecular target: Mitogen-activated protein kinase 10 (Mus musculus) (UniProt Q61831); experiment: JNK3 AlphaScreen Assay (AID 530; active = well fitted curve in either direction with a large enough effect, not every such curve was filed as active;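 note: kinase came from lysate of stimulated human HepG2 cells; signal reports phosphorylation of biotinylated GST-cJun 1-79 at Ser73 with 10 µM ATP; % is set by controls: 0 for no effect and ±100 for the full control effect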); details: JNK3 lysate, c-Jun phosphorylation; series mostly up to 57.1 µM
In short: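 Kinase buffer: 20 mM Tris-HCl pH 7.6, 10 mM MgCl2, 1 mM DTT, 0.1 mM Na3VO4, 0.01% Tween-20; ATP 10 uM. Substrate biotin-GST-cJun(1-79), enzyme from activated HepG2 lysates. Detection by Ser73 phospho-antibody AlphaScreen.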

[9] = molecular target: 3',5'-cyclic-AMP phosphodiesterase 4B (Homo sapiens) (UniProt Q07343); experiment: qHTS Assay for Inhibitors of PDE-IV (AID 607; active = well fitted activation curve with a large enough effect in the main read-out, with a control signal flat, not every such curve was filed as active; note: % of control where 0% means no effect); details: HEK293 ACTOne CNG channel cells, membrane potential fluorescence; series mostly up to 22.9 µM
In short: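 The readout is membrane depolarisation from a cAMP-sensing CNG channel, detected with a potential dye at ex 535/em 590. Cells were HEK293-derived (endogenous PDE-IV) at 1000 cells/well, titrated up to 22.9 uM final.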

[10] = molecular target: Dual specificity protein kinase CLK4 (Homo sapiens) (UniProt Q9HAZ1); experiment: qHTS Assay for Inhibitors of CDC-like Kinase 4 (ADP-Glo Assay) (AID 1771); details: recombinant CLK4, ADP-Glo luminescence; series mostly up to 80 µM; note: % is set by controls: 0 for no effect and ±100 for the full control effect; nearly all actives have a fitted effect of over 70% in size
In short: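 25 nM Clk4, 100 uM RS peptide, 1 uM ATP (final); 2 mM MgCl2, 0.5 mM EGTA, 2.5 mM DTT, 0.01% Triton X-100; 1 hr RT. ADP-Glo readout: ATP depletion 45 min, conversion/luciferase 30 min, luminescence.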

[11] = molecular target: Dual specificity protein kinase CLK4 (Homo sapiens) (UniProt Q9HAZ1); experiment: qHTS Assay for Inhibitors of CDC-like Kinase 4 (ADP-FP Assay) (AID 1795); details: Transcreener ADP fluorescence polarization; series mostly up to 50 µM;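 note: recombinant human CLK4 phosphorylating RS repeat peptide at 1 µM ATP; % is set by controls: 0 for no effect and ±100 for the full control effect; nearly all actives have a fitted effect of over 60% in size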
In short: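 Clk4 6.25 nM; RS peptide 100 uM; ATP 1 uM; 25 mM Tris pH 7.5, 10 mM MgCl2; 1 h reaction. ADP detected via antibody/orange tracer FP displacement; TG003 positive control.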

[12] = molecular target: Ubiquitin carboxyl-terminal hydrolase 1 (Homo sapiens) (UniProt O94782); experiment: Inhibitors of USP1/UAF1: Pilot qHTS (AID 504865); details: purified USP1/UAF1, Ub-rhodamine cleavage fluorescence; series mostly up to 54.9 µM; note: nearly all actives have a fitted effect of over 35% in size; note: potency is the fitted concentration of half-maximal effect
In short: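 In 50mM HEPES pH 7.8 containing 0.5mM EDTA, 1mM TCEP, 0.1 mg/ml BSA and 0.01% Tween-20, 1nM USP1/UAF1 is exposed to compound for 15 min, then Ub-Rho (150nM final) is added and fluorescence is read over time.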

[13] = Primary qHTS for small molecule stabilizers of the endoplasmic reticulum resident proteome: Secreted ER Calcium Modulated Protein (SERCaMP) assay (AID 1508630); details: SH-SY5Y GLuc-SERCaMP (Gaussia luciferase released on ER calcium loss) secretion, thapsigargin, luminescence; series mostly up to 38.4 µM; note: % is set by controls: 0 for no effect and ±100 for the full control effect
In short: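 The SH-SY5Y reporter protocol was run at 3 concentrations up to 38.3 uM (primary) or 11 concentrations (follow-up): 16 h compound, 100 nM thapsigargin for 4 h, then extracellular luciferase luminescence.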

[14] = molecular target: Cytochrome P450 3A4 (Homo sapiens) (UniProt P08684); experiment: qHTS Assay for Activators of Cytochrome P450 3A4 (AID 885); details: recombinant CYP3A4, Luciferin-PPXE luminescence, 60 min; series mostly up to 57.1 µM; note: nearly all actives have a fitted effect of over 65% in size
In short: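 Activators are scored by enhanced luminescence from CYP3A4 conversion of luciferin-PPXE (25uM, equal to KM) to luciferin, after 60 min at RT with an NADPH-regenerating system.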

[15] = molecular target: Cytochrome P450 3A4 (Homo sapiens) (UniProt P08684); experiment: qHTS Assay for Inhibitors and Substrates of Cytochrome P450 3A4 (AID 884); details: recombinant CYP3A4, Luciferin-PPXE luminescence; series mostly up to 57.1 µM; note: potency is the fitted concentration of half-maximal effect; nearly all actives have a fitted effect of over 50% in size
In short: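 Luminescent readout of luciferin produced by CYP3A4 (20 nM) dealkylation of Luciferin-PPXE, 25 uM (its KM). NADPH-driven reaction ran 60 min at RT after 10 min compound preincubation; data scaled to 57 uM ketoconazole as 100% inhibition.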

[16] = molecular target: Cytochrome P450 2D6 (Homo sapiens) (UniProt P10635); experiment: qHTS Assay for Inhibitors and Substrates of Cytochrome P450 2D6 (AID 891); details: recombinant CYP2D6, luciferin-ME EGE luminescence; series mostly up to 57.1 µM; note: potency is the fitted concentration of half-maximal effect; nearly all actives have a fitted effect of over 60% in size
In short: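 Luminescent read-out of luciferin formed by 5 nM human CYP2D6 demethylating 30 uM Luciferin-ME EGE (Km level) over 60 min at room temperature after NADPH regeneration addition. Data normalized to full inhibition by 1.43 uM quinidine.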

[17] = qHTS Assay for Identification of Small Molecule Agonists for Hypoxia Response Element Signaling Pathway (AID 914; active = well fitted activation curve with a large enough effect in the signal ratio, with a control signal flat, not every such curve was filed as active; the % refers to the signal ratio; note: potency is the fitted concentration of half-maximal effect; for activation: % of control where 0% means no effect); details: ME-180 (cervical carcinoma) HRE-bla reporter, beta-lactamase ratio, CoCl2, 17 h; activation: stronger effect = higher value
In short: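 HRE-bla ME-180 cells with beta-lactamase reporter under hypoxia response element, compounds with EC50 CoCl2 for 17 hours at 37 C. CCF4 substrate, 460nm/530nm emission ratio gave %Activity; AC50 from titration series.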

[18] = molecular target: Dual specificity protein kinase CLK4 (Homo sapiens) (UniProt Q9HAZ1); experiment: qHTS Assay for Inhibitors of CDC-like Kinase 4 (Kinase-Glo Assay) (AID 1770); details: recombinant Clk4, Kinase-Glo ATP depletion luminescence; series mostly up to 66.7 µM; note: potency is the fitted concentration of half-maximal effect; nearly all actives have a fitted effect of over 65% in size
In short: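 Substrate mix (RS peptide 100 uM, ATP 1 uM) dispensed, compound pinned in, then Clk4 added to 25 nM final. Incubated 4.5 h at RT; Kinase-Glo reagent added, luminescence read after 5 min.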

Chain of 3',5'-cyclic-AMP phosphodiesterase 4B (Homo sapiens) (Q07343 whole entry, looked up): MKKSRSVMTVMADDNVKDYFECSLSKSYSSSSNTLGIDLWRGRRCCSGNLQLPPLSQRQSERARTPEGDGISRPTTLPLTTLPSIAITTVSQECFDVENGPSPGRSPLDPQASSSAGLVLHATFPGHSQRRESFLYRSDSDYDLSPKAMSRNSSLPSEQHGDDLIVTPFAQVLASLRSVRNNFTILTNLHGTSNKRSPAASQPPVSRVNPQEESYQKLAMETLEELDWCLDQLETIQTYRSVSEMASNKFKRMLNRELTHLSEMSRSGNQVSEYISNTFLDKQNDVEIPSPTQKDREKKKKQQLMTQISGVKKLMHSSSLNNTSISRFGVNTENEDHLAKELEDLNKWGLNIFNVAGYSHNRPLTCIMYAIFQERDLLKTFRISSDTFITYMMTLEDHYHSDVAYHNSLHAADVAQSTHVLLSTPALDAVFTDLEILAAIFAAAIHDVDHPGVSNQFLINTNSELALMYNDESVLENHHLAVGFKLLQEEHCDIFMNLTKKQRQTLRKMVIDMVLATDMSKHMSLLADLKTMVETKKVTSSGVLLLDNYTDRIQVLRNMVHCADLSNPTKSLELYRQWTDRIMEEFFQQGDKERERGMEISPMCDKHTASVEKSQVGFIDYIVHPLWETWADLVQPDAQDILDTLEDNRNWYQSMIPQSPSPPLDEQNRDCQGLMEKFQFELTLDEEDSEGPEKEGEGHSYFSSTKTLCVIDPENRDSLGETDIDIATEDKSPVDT
Chain of Cytochrome P450 1A2 (Homo sapiens) (P05177 whole entry, looked up): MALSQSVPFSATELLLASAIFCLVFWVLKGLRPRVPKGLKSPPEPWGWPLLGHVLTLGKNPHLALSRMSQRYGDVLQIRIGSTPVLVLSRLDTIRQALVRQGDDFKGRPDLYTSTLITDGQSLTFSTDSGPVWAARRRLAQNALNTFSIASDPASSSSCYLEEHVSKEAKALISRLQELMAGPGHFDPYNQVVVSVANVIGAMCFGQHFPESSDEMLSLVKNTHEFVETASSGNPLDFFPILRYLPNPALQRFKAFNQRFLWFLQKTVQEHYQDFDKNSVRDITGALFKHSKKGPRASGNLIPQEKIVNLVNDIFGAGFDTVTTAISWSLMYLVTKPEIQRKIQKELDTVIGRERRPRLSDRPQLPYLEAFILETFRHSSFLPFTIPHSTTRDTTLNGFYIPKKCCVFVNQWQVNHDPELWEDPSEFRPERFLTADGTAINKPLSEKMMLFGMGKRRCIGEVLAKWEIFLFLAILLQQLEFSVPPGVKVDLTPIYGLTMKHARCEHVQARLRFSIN
Chain of Glucocorticoid receptor (Homo sapiens) (P04150 whole entry, looked up, the tested form may be a part): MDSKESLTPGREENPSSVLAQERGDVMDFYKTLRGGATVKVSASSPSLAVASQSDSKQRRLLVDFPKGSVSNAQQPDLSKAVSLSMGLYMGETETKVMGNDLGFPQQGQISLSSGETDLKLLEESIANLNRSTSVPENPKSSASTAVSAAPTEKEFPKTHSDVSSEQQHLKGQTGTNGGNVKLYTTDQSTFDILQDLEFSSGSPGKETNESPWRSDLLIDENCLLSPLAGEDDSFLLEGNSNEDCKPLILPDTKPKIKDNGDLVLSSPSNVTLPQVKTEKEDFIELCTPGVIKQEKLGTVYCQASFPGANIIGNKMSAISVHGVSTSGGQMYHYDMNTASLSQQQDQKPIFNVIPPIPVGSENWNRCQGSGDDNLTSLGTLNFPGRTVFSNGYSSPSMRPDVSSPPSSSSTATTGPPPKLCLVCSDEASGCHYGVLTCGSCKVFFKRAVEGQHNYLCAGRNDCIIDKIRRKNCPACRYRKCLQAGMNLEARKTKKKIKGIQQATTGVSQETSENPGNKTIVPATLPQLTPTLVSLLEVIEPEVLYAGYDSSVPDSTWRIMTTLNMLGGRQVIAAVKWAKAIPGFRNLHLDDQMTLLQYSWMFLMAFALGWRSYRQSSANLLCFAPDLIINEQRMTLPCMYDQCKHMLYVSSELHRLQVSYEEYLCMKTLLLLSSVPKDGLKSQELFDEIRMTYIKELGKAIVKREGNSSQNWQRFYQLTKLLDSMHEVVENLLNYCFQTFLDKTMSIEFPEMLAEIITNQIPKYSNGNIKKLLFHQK
Chain of Dual specificity protein kinase CLK4 (Homo sapiens) (Q9HAZ1 whole entry, looked up): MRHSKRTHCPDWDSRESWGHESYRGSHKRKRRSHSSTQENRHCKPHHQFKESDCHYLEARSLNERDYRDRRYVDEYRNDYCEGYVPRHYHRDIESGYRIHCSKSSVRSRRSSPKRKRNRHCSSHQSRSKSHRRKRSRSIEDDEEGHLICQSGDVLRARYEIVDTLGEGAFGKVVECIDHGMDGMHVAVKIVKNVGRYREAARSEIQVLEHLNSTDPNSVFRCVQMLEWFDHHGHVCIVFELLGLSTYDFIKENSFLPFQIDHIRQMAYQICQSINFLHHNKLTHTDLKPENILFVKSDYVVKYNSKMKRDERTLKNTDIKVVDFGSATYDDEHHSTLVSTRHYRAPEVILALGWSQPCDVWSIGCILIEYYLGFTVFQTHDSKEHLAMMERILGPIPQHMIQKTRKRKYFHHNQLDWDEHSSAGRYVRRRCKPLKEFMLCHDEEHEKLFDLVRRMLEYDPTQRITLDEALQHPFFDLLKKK
Chain of Cytochrome P450 3A4 (Homo sapiens) (P08684 whole entry, looked up): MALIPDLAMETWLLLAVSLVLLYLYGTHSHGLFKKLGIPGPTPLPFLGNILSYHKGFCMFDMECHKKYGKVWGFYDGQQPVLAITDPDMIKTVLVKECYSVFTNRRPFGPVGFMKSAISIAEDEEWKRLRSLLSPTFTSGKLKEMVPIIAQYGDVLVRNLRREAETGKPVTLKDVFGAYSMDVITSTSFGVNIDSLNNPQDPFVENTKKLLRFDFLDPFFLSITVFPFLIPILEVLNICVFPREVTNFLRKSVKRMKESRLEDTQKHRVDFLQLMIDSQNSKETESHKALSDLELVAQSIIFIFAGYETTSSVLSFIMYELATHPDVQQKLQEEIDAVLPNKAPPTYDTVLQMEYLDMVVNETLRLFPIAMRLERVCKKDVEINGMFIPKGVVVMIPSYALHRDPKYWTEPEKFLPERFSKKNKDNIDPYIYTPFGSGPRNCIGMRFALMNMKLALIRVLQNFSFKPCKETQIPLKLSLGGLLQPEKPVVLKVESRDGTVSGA
Chain of Ubiquitin carboxyl-terminal hydrolase 1 (Homo sapiens) (O94782 whole entry, looked up): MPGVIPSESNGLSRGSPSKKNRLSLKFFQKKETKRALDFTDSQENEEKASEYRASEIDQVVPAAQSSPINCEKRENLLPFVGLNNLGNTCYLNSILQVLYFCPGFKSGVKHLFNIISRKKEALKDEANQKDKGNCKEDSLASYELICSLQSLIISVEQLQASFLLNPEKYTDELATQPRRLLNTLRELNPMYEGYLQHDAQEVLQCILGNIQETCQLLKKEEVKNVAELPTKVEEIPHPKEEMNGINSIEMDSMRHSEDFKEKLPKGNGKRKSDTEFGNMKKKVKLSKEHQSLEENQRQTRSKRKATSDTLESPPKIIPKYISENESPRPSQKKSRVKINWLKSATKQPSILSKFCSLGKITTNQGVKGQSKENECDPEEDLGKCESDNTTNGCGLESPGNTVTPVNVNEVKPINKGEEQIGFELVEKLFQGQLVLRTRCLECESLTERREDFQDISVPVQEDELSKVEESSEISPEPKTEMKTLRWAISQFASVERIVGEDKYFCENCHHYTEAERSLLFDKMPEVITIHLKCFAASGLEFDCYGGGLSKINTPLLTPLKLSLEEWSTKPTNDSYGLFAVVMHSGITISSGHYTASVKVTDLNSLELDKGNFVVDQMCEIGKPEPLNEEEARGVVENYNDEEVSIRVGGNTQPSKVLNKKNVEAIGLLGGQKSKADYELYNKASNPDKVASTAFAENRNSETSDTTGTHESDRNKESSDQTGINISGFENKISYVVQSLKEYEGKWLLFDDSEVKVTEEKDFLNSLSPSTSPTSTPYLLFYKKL
Chain of Lysosomal acid glucosylceramidase (Homo sapiens) (P04062 whole entry, looked up): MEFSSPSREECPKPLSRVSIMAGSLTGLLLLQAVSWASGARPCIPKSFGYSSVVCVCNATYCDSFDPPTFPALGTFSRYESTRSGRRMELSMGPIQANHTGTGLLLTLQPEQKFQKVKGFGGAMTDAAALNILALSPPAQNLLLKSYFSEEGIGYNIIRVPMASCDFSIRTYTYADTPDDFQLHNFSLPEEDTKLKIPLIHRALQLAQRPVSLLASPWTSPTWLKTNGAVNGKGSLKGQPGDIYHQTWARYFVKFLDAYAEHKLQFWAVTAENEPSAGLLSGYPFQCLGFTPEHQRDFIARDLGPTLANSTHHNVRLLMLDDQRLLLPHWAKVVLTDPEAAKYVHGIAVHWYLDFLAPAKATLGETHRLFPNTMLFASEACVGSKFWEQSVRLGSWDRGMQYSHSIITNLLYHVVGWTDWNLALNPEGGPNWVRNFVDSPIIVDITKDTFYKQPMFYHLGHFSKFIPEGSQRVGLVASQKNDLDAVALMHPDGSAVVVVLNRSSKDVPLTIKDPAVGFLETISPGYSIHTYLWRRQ
Chain of Cytochrome P450 2D6 (Homo sapiens) (P10635 whole entry, looked up): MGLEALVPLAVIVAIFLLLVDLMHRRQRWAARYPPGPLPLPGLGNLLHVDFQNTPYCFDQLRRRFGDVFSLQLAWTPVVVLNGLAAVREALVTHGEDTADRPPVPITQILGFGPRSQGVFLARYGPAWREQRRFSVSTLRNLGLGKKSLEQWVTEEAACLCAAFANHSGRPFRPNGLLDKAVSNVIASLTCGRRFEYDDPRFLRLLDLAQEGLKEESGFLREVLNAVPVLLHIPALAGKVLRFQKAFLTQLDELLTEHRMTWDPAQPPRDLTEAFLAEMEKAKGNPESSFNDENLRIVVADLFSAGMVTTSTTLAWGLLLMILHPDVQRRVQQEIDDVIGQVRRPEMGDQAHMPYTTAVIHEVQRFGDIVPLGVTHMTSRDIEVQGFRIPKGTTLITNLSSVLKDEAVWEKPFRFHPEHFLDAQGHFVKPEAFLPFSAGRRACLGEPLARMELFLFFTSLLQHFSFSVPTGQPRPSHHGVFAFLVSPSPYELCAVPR

Cn1c(=O)c(-c2ccc(Cl)cc2)nc2cnc(OCc3ccccc3)nc21
active: Potency [3] 0.794 µM
inactive: Potency [1] > 11.4 µM | activity change, negative = inhibition [2] -12.6% | activity change, negative = inhibition [4] -7.07% | activity, negative = inhibition [5] -4.02% | Potency [6] > 9.22 µM | Potency [7] > 46 µM | Potency [8] | Potency [9] | Potency [10] | Potency [11] | Potency [12] | outcome [13]

Cc1cnc(CNc2nc(-c3ccccc3C)nc3ccccc23)cn1
inactive: Potency [1] > 11.4 µM | activity change, negative = inhibition [2] -8.73% | activity change, negative = inhibition [4] -6.95% | activity, negative = inhibition [5] -5.75% | Potency [6] > 46 µM | Potency [7] > 46 µM | Potency [8] | Potency [9] | Potency [14] | Potency [10] | Potency [11] | Potency [12] | outcome [13]
active: Potency [3] 3.16 µM

Cc1cccc(CNc2ncncc2-c2ccccc2Cl)c1
inactive: Potency [1] > 11.4 µM | activity change, negative = inhibition [2] -12.3% | activity, negative = inhibition [5] -14.1% | Potency [6] > 46 µM | Potency [7] > 46 µM | Potency [8] | Potency [14] | activation [17] -10.3% | Potency [10] | Potency [11] | Potency [12] | outcome [13]
active: Potency [3] 3.16 µM | Potency [15] 0.199 µM | Potency [16] 2 µM

COc1ccccc1-c1cc(NCc2cccs2)ncn1
inactive: activity change, negative = inhibition [2] 0.573% | activity change, negative = inhibition [4] 9.61% | activity, negative = inhibition [5] -5.58% | Potency [6] > 46 µM | Potency [7] > 46 µM | Potency [8] | Potency [9] | Potency [14] | Potency [12] | outcome [13]
active: Potency [3] 1.58 µM | Potency [18] 14.1 µM

Clc1ccccc1-c1nc(NCc2cccnc2)c2ccccc2n1
active: Potency [3] 0.631 µM | Potency [15] 2.51 µM | Potency [18] 28.2 µM | Potency [12] 20 µM
inactive: activity change, negative = inhibition [2] -8.93% | activity change, negative = inhibition [4] 17.1% | activity, negative = inhibition [5] -13.8% | Potency [6] > 46 µM | Potency [7] > 46 µM | Potency [8] | Potency [14] | outcome [13]

COc1ncc2nc(-c3cn(C)c4ccccc34)c(=O)n(CCc3ccccc3)c2n1
active: Potency [17] 1 µM
inactive: Potency [1] > 11.4 µM | activity change, negative = inhibition [2] 24.3% | activity change, negative = inhibition [4] -1.31% | Potency [6] > 9.22 µM | Potency [7] > 46 µM | Potency [10] | Potency [11] | Potency [12] | outcome [13]
